Where “and” joins values, the source holds several entries; their conditions need not be identical. Identical values can stand only once. Among all 1,300 compounds or so, about 20 (2%) were called active. Rule as the data show it: active = inhibition above about 40%; inactive = the rest. A selection follows.
The compounds below were run against Integrin alpha-4 (Homo sapiens) (UniProt P13612) (assay: VLA-4 modulation in picked hits – cell-based, cherry-picked plates, U937, HUTS-21 LIBS antibody, confirmation (AID 2813;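 also: 0% = ligand without compound and 100% = no ligand background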)). Details: U937 cells, HUTS-21 LIBS mAb binding, flow cytometry; at 6.7 µM; active compounds read high; LDV ligand present at threefold Kd.
Chain of Integrin alpha-4 (Homo sapiens) (P13612 whole entry, looked up): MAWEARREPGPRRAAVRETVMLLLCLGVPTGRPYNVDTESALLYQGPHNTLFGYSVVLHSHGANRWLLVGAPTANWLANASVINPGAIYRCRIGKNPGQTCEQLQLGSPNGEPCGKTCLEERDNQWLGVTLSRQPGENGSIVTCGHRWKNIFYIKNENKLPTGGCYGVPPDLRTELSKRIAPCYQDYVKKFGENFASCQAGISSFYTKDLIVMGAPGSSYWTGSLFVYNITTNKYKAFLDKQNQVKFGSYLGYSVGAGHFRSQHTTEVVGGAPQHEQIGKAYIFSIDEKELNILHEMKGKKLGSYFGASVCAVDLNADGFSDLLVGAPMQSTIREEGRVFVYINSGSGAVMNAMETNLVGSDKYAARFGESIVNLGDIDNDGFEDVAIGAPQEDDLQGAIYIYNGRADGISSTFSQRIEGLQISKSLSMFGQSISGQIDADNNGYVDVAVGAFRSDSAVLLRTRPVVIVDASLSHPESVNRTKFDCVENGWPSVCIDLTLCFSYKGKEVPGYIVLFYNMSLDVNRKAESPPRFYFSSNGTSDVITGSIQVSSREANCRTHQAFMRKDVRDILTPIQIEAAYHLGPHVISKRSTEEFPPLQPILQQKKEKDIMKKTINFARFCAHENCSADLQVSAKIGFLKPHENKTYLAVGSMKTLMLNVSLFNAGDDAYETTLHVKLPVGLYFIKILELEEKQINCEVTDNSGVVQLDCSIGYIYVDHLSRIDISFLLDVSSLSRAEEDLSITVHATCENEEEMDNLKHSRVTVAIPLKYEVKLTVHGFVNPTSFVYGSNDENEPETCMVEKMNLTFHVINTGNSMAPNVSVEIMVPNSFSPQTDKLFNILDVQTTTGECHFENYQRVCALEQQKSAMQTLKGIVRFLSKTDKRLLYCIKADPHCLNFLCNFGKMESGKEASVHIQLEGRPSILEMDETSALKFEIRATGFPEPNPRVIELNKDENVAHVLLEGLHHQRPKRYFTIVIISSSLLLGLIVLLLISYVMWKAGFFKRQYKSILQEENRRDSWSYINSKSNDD

inhibition, inactive:
COc1ccc(C(=O)N2CCC(C(=O)Nc3cccc(C)c3)CC2)cc1OC -6.72%, Cc1ccc(NC(=O)OCc2cncs2)cc1 11.7%, CC1(C)SC2C(NC(=O)COc3ccccc3)C(=O)N2C1C(=O)O (stereo not given) 4.42%, COC(=O)[C@]1(Cc2ccccc2)N[C@H](CN(C)S(=O)(=O)c2ccc(OC(F)(F)F)cc2)[C@@H]2C(=O)N(Cc3ccccc3)C(=O)[C@@H]21 -5.51%, CSc1nc(-c2ccco2)nn1C(=O)CCc1ccccc1 9.03%, Cc1cccc(NS(=O)(=O)c2ccc(C)c(C(N)=O)c2)c1 0.43%, CC1(C(=O)NCCc2c[nH]c3ccccc23)C=CC2(CCCCC2)N1C(=O)c1ccccc1 (stereo not given) 5.58%, CCCOc1ccc(N2C(=O)CC(N(CCc3ccc(S(N)(=O)=O)cc3)C(C)=O)C2=O)cc1 (stereo not given) -1.15%, CC(=O)NC12CC3CC(C1)CC(C(=O)N1CCN(S(=O)(=O)c4cccs4)CC1)(C3)C2 -0.75%, Cc1nn(CC(=O)Nc2ccc(C#N)cc2)c(C)c1[N+](=O)[O-] -11.4%, Nc1ccc(Cl)c(S(=O)(=O)Nc2ccccc2Cl)c1 -5.79%, O=C1Cc2cc(S(=O)(=O)Nc3cccc(F)c3)ccc2N1 -8.24%, CC(OC(=O)c1c(F)cccc1F)C(=O)NCCC1=CCCCC1 (stereo not given) 1.98%, O=C(Nc1cccc(S(=O)(=O)Nc2ccc(Cl)cc2)c1)c1ccc2c(c1)OCCO2 -8.53%, Cc1cc(C)n(CC(O)CN(c2ccccc2)S(=O)(=O)c2ccc3ccccc3c2)n1 (stereo not given) 11.9%, CC/C(O)=C1\C(=O)CC(C)(C)CC1=NCCc1nc2ccccc2[nH]1 -5.52%, CC(=O)c1cccc(NC(=O)C2CCN(C(=O)c3ccccc3Cl)CC2)c1 5.38%, COC(=O)c1c(NC(=O)c2c(Cl)cnn2C)sc(C)c1C -13.4%, CCn1c(SCC(=O)Nc2nc(C)cs2)nnc1C(C)NC(=O)c1ccccc1 (stereo not given) 0.62% and 0%, Cc1ccc(S(=O)(=O)N2[C@@H](c3ccc(Br)cc3)C(C(=O)O)=C[C@H]2CC2CCCC2)cc1 4.02%, Cc1cc(C)cc(C(=O)NCC(=O)OCC(=O)N2CCCCC2)c1 13.7%, Cc1ccnc(NC(=O)c2ccco2)n1 -3.54%, S=C(Nc1cccnc1)Nc1ccccn1 -4.45%, COc1cccc(-c2cccc(NC(=O)C3CCN(C4CCC4)CC3)c2)c1 3.49%, COc1cccc(N2CCN(C3CC(=O)N(c4ccc(Cl)cc4)C3=O)CC2)c1 (stereo not given) 3.08%, CCOC(=O)N1CCN(S(=O)(=O)c2ccc3c(c2)C(C)C(=O)N3)CC1 (stereo not given) 0.62%, CCOC(=O)C1CCCN(S(=O)(=O)c2ccc3c(c2)C(C)(C)C(=O)N3C)C1 (stereo not given) 0.62%, CC(=O)c1ccc(N2CCN(S(=O)(=O)c3ccc4c(c3)CC(=O)N4C)CC2)cc1 -9.51%, O=C(CN1CCC(NC(=O)Nc2ccccc2)CC1)Nc1cccc([N+](=O)[O-])c1 1.64%, Cc1cnc(NC(=O)C2CCCC2)s1 -4.15%, Cc1ccc(S(=O)(=O)N2[C@@H](c3cccc4ccccc34)C(C(=O)O)=C[C@H]2C(C)(C)C)cc1 1.98%, CCCN(CC1COc2ccccc2O1)C(=S)Nc1ccc(C)cc1 (stereo not given) -14.3%, COCCNC(=O)Cn1cc2c(n1)CCCCC2 3.34%, CC(C)(C)NC(=O)NC(=O)COC(=O)Cn1c(C(F)(F)F)nc2ccccc21 -13.5%, COc1ccccc1NC(=O)c1cc(Cl)nnc1Cl 0%, COC(=O)N/N=C/c1c[n+]([O-])c2ccccc2[n+]1[O-] 1.64%, COc1cccc(-c2sc3ccc(OC)cc3c2-c2ccc(OCCN3CCCCC3)cc2)c1 3.49%, CCc1ccc2c(c1)C1(NN=C(c3ccccc3)S1)C(=O)N2 (stereo not given) 2.06%, Cc1cc(C(=O)OCC(=O)Nc2ccc(F)c(F)c2)c(C)o1 0%, CCNC(=S)NNC(=O)Cc1ccccc1 -5.51%, CCOC(=O)C1(S(=O)(=O)c2ccccc2)CCN(Cc2ccccc2)CC1 1.76%, COCCOC(=O)C1=C(C)Nc2nc(C)nn2C1c1ccccc1 (stereo not given) 3.82%, CCCOc1ccccc1C1CC(=O)Nc2cc3c(cc21)OCO3 (stereo not given) 37.9%, Cc1cc(C(=O)OCC(=O)NCc2ccco2)c(C)n1-c1ccccc1 24.9%, CCc1nnc(NC(=O)[C@@H](NC(=O)c2cccc(C)c2)C(C)C)s1 3.73%, O=C(Nn1c(-c2ccccc2)nc2ccccc2c1=O)c1ccc([N+](=O)[O-])cc1 -13.4%, CC(C)N(Cc1ccccc1)C(=S)Nc1ccc(OC(F)F)cc1 -7.72%, Cc1cnc(NC(=O)CSc2nnc(C)s2)s1 -0.75%, CCOc1ccc(N(CC(=O)Nc2ccccc2F)S(=O)(=O)c2c(C)[nH]c(=O)[nH]c2=O)cc1 5.58%, COc1ccccc1C1CC(=O)n2c(nc(-c3ccccc3)c2-c2ccccc2)S1 (stereo not given) -0.36%, COc1ccc(-c2sc3ccccc3c2-c2ccc(OCCN3CCOCC3)cc2)cc1 7.43%, CCOC(=O)C1(S(=O)(=O)c2ccc(Cl)cc2)CCN(Cc2ccccc2)CC1 5.07%, CC(=O)c1ccc(NC(=O)Cn2c(=O)oc3ccccc32)cc1 2.42%, CCOC(=O)c1ccc(N2C(=O)CC(N3CC(C)OC(C)C3)C2=O)cc1 (stereo not given) 5.58% and 0%, Cc1cc(C)cc(OCC(=O)NCc2cc(C)nc3ccccc23)c1 -0.36%, NC(=O)Cn1c(=O)oc2ccccc21 -9.51%, Cc1c(CN2CCC(CO)(CCOc3ccccc3)CC2)[nH]c2ccc(Cl)cc12 22.3%, CCC(C)(C)NC(=O)c1cc([N+](=O)[O-])ccc1N1CCCCC1 -9.35%, O=C(CN1CCN(c2ncccn2)CC1)Nc1ccccc1C(F)(F)F 4.55%, Cc1ccccc1OCCC(=O)OCC(=O)NC(C)c1ccccc1 (stereo not given) 9.45%, CC(=O)N1CCc2cc(S(=O)(=O)Nc3ccccc3N3CCN(C)CC3)ccc21 1.98%, Cc1nn(Cc2ccc(Cl)c(Cl)c2)c(C)c1NC(=O)c1cc(C2CC2)on1 -4.2%, COc1ccc2sc(-c3ccccc3OC)c(-c3ccc(OCCN4CCCC4)cc3)c2c1 -4.83%, O=C(Cn1c(NCCO)nc2ccccc21)c1ccc(Cl)cc1Cl 8.37%, Cc1ccc(/C=C/C(=O)OCC(=O)NCc2ccc(Cl)cc2)o1 -0.23%

— PubChem BioAssay AID2813 (NMMLSC, 2010)
